Compounds with a hit are over-represented: about 7.2% of the library has one in this group of screens.
LASV entry inh: qHTS for Inhibitors of binding or entry into cells for Lassa Virus; Lassa virus pseudotype entry inhibition, cell reporter; Potency, µM (doses to about 37.9 µM), without a hit: at the highest dose activity change, negative = inhibition, usual class: inhibitors; 300,000 tested, 1.2% active; AID 540256, 2011; calls by dose curve; tested in HEK293 cells; note: nearly all actives have a fitted effect of over 50% in size
Sm TGR block: qHTS Assay for the Inhibitors of Schistosoma Mansoni Peroxiredoxins. purified TGR, DTNB reduction, TNB absorbance 405 nm. Potency, µM (titrated, usually from 114 µM), inactives show top-dose activity change, negative = inhibition, actives largely listed as inhibitors. 360,000 tested, 3% active; note: nearly all actives have a fitted effect of over 60% in size
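TGR 20 nM + NADPH 100 uM (dispensed conc.), cpd preinc 15 min RT; start with NADPH (500 uM addition) then DTNB (15 mM addition). Kinetic TNB absorbance, 405 nm filter. Four-parameter Hill fit across titration.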
HCV inh: qHTS Assay for Inhibitors of Hepatitis C Virus (HCV); 340,000 tested, 3.4% active; Potency, µM (doses to about 41.8 µM), for inactives: at the highest dose activity change, negative = inhibition, most hits filed as inhibitors; AID 651820, 2012; Huh7.5.1 HCVcc-Cre infection, luciferase reporter, 44 h
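Infectious HCVcc-Cre (~0.5 moi) was added to cells just after compound, with cells seeded 4 h earlier at 1,000 per well. Luciferase activity after 44 h culture reported infection; substrate was incubated 15 min at room temperature before reading.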
MARV entry inh: qHTS for inhibitors of binding or entry into cells for Marburg Virus | 300,000 tested, 1.8% active | Potency, µM (highest dose often 37.8 µM), for inactives: at the top dose activity change, negative = inhibition, most hits filed as inhibitors | Marburg virus pseudotyped entry inhibition, cell reporter; calls by dose curve; tested in HEK293 cells
FMDV antiviral: High Throughput Screening for Foot and Mouth Disease Virus Antivirals; FMDV antiviral cell-based qHTS; Potency, µM (highest dose often 57.9 µM), for the others: at the top dose activity change, negative = inhibition, hits mostly inhibitors; 410,000 tested, 1.2% active; AID 1159524, 2015; calls by dose curve; tested in HEK293T cells; note: read-out not given here; nearly all actives have a fitted effect of over 45% in size
RE007 growth inh: qHTS Assay for Inhibitors of the HIV-1 protein Vpr. 360,000 tested, 0.21% active. Potency, µM (highest dose often 92.2 µM), for the others: at the highest dose activity change, negative = less growth, hits mostly inhibitors. S. pombe RE007 Vpr strain, BacTiter-Glo ATP luminescence, 24 h. AID 651644, 2012; active = well fitted falling curve with a large enough effect; inconclusive = small, poorly fitted or top-dose-only effect; inactive = no such curve, though single readings can be large or run the other way; note: nearly all actives have a fitted effect of over 50% in size
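Fission yeast RE007 carrying one integrated HIV-1 vpr copy, seeded at OD 0.01 in PMG+AL medium with 23 nL pinned compound. Grown 24 h at 30 degrees; viability read by BacTiter-Glo luminescence after 5 min.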
Starred values were filed as active, the others as inactive; ? = inconclusive; nt = no result given; [ ] = dose if it differs, or a comment. Unless noted, calls come from the whole dose curve; as a rule, active = well fitted curve in the direction sought with a large enough effect; inconclusive = small, poorly fitted or top-dose-only effect, or another doubt; inactive = no such curve, though single readings can be large; an effect the other way counts as inactive or inconclusive. % is set by controls: 0 for no effect and ±100 for the full control effect; potency is the fitted concentration of half-maximal effect.

SMILES | LASV entry inh | Sm TGR block | HCV inh | MARV entry inh | FMDV antiviral | RE007 growth inh
CC(C)C(=O)N1CCN(c2ccc(NC(=O)c3ccc4c(c3)OCCO4)cc2)CC1 | 0% | -3% | -8% | -20% | -30% | -1%
COCCCn1c(SCC(=O)NC2CCCCC2)nc2ccccc2c1=O | 2% | 5% | -19% | 22%[46.1 µM] | 12% | 6%
Cc1ccc(C)c(-c2nc(Cn3c(=O)cc(-c4ccccc4)c4c(C)nn(C)c43)c(C)o2)c1 | 12%[46.1 µM] | -1% | nt | nt | -7% | nt
O=C1NC2C(O)C(O)C(O)C(O)C2c2cc3c(c(O)c21)OCO3 (stereo unspecified) | 0.14µM* | nt | ? | ? | ? | 10%
O=S(=O)(NC1CCSc2ccccc21)c1ccccc1 (stereo unspecified) | 1%[46.1 µM] | -2% | 16% | ? | 15% | 8%
COc1ccc(-c2cc(-c3ccc(O)cc3)nc(N)c2C#N)cc1OC | ? | -31% | ? | 4.5µM* | 10% | -4%
CCOc1ccc(CN(C)C(=O)[C@H](Cc2ccccc2)NC(=O)OCc2ccccc2)cc1OC | 8.9µM* | -1% | ? | 4.5µM* | 20µM* | 12%
CCN(CC)CCCNCC(=O)Nc1ccc(OC)c(Cl)c1 | nt | 7% | nt | nt | nt | nt
O=C1C(=C2SCCCS2)CC/C1=C\c1ccc(F)cc1 | 1.1µM* | -25% | 0% | 2.5µM* | 5µM* | -4%
COCCn1c(C)c(C)c(S(=O)(=O)c2ccccc2)c1N | nt | 1µM* | 9% | nt | -4% | 10%
COc1ccc(-c2noc(CN(C(C)C)S(=O)(=O)c3ccc(Br)cc3)n2)cc1 | -7%[46.1 µM] | 1% | nt | -12%[46.1 µM] | 0% | nt
O=S(=O)(c1ccccc1)c1nc(-c2ccco2)oc1Nc1ccccc1 | ? | 0% | -22% | 0% | 31% | 26%
O=C1c2cccc3c([N+](=O)[O-])ccc(c23)C(=O)N1c1ccccn1 | ? | 20µM* | ? | 10µM* | ? | 28µM*
Cc1ccc(OCC(=O)Nc2nnc(SCc3cc(=O)c4ccccc4[nH]3)s2)cc1 | 3%[46.1 µM] | 0% | nt | nt | -22% | nt
CN(C)c1ccc(/C=N/n2c(COc3ccccc3)n[nH]c2=S)cc1 | 0.92µM* | 6% | 16% | 5% | 5% | 25%
Cc1ccc(Cl)cc1N1CCN(C(c2ccc(C#N)cc2)c2nnnn2C2CCCC2)CC1 (stereo unspecified) | -18% | 1% | 8% | 5.8µM* | -4% | 13%
O=C(c1ccc(CSc2nc3ccncc3n2Cc2ccccc2F)cc1)N1CCCCC1 | nt | 4% | nt | 6%[46.1 µM] | 29% | nt
O=C1CCCN2N=C(SCC(=O)Nc3cccc(C(F)(F)F)c3)SC2=N1 | -29%[46.1 µM] | 4% | 6.3µM* | ? | -14% | 0%
O=C1c2cccc(OCC(=O)N3CCCc4ccccc43)c2CCN1Cc1ccc(F)cc1 | ? | -2% | ? | ? | 20µM* | -11%
CS(=O)(=O)c1ccc(NC(=O)C2CCCN(C(=O)c3ccc(Cl)cc3)C2)cc1 (stereo unspecified) | nt | -3% | 1% | nt | -25% | -1%
COc1ccc(OC)c(NC(=O)c2c(NCc3ccc(C)o3)sc3c2CCCCC3)c1 | 1%[46.1 µM] | 3.5µM* | nt | nt | 0% | nt
CCCCN(C)c1nc(-c2ccco2)c2c(c1C#N)CC(C)(C)OC2 | nt | 2.8µM* | -17% | 5% | -3% | -13%
Oc1ccccc1N=Cc1c(O)ccc2ccccc12 | -5%[46.1 µM] | 28µM* | -7% | -13%[46.1 µM] | -1% | -30%
COc1ccc(CN(C)CC2CCCN(CCc3ccc(F)cc3)C2)cc1OC (stereo unspecified) | nt | 0% | ? | nt | -1% | -10%
Cc1c2cnn(CC(=O)NCCc3ccccc3)c(=O)c2c(C)n1Cc1ccccc1Cl | 0%[46.1 µM] | -3% | nt | ? | -1% | nt
SMILES | LASV entry inh | Sm TGR block | HCV inh | MARV entry inh | FMDV antiviral | RE007 growth inh
COc1cc(CN2CCNC(=O)C2CC(=O)NCCC2=CCCCC2)cc(OC)c1 (stereo unspecified) | 5%[46.1 µM] | 40µM* | -6% | ? | 13% | 0%
Cc1ccccc1C(=O)Nc1sc2c(c1C(=O)N1CCC(C)CC1)CCC(C)C2 (stereo unspecified) | 21%[46.1 µM] | 0% | nt | -20%[46.1 µM] | 43% | nt
Cc1c(C(=O)Nc2cccnc2)oc2ccc(Br)cc12 | ? | 5% | ? | 5µM* | 62% | -4%
COc1ccccc1NC(=O)Cc1nn(C)c(=O)c2ccccc12 | 0% | 1% | ? | ? | ? | 10%
O=C1C2C3C=CC(CC3)C2C(=O)N1c1ccc([N+](=O)[O-])cc1 (stereo unspecified) | ? | 20µM* | 17% | 0% | -19% | 10%
COc1ccc2oc(=O)c(-c3csc(-c4ccc(Br)cc4)n3)cc2c1 | 14%[46.1 µM] | 0% | nt | nt | -6% | nt
COC(=O)c1cc(CNC(=O)c2sccc2-c2ccccc2)ccc1OC | nt | -25% | 11µM* | nt | ? | 1%
O=C(O)c1ccc(NC(=O)c2cccc(S(=O)(=O)Nc3ccc(C(=O)O)cc3)c2)cc1 | nt | 2% | 12% | nt | -24% | -2%
CCN1CCN(C(=O)C(C)Nc2cc(Cl)c(OC)cc2OC)CC1 (stereo unspecified) | 6% | 20µM* | 14% | -2%[46.1 µM] | 4% | -5%
CCCCCCCC1=Cc2ccccc2C(C(C(=O)OC)C(=O)OC)N1C(=O)OC (stereo unspecified) | nt | nt | nt | -2%[14.2 µM] | nt | nt
COc1ccc(NC2CC(=O)N(c3cccc([N+](=O)[O-])c3)C2=O)cc1 (stereo unspecified) | -2% | 56µM* | 18% | 13% | -11% | -23%
Cc1ccc(S(=O)(=O)NCCC(=O)NNC(=O)c2ccccc2O)cc1C | -2% | -2% | 3.2µM* | 0% | -14% | 11%
COc1ccc(N2C(=O)C(Cl)=C(Nc3ccc(OC)cc3OC)C2=O)cc1 | 23% | 28µM* | -9% | ? | 30% | 12%
CCOc1ccc(CC(=O)NC2CC(C)(C)N(C)C(C)(C)C2)cc1OCC | nt | 0% | -11% | nt | -1% | -9%
COc1ccc(-c2nc(-n3c(C)c(C(C)=O)c(C(C)=O)c3C)sc2C)cc1OC | 3% | -6% | -32% | -21% | -28% | 9%
CCC1CCc2sc(C(=O)NCC(c3ccccc3OC)N3CCCC3)cc2C1 (stereo unspecified) | nt | -6% | 7.1µM* | nt | ? | -2%
Cc1ccc2nc(-c3ccc(C)o3)c(Nc3ccc4c(c3)OCCO4)n2c1 | ? | ? | nt | -8%[46.1 µM] | 28% | nt
CC(C)[C@@H]1CC[C@H](C)C[C@H]1OP(N)(=O)c1ccccc1 (stereo partly specified) | nt | nt | nt | -2% | nt | nt
c1ccc(-c2cn(-c3ccccc3)c3ncnc(N4CCCCC4)c23)cc1 | ? | 14% | ? | ? | ? | 33%
O=C(COc1ccccc1Cl)Nc1cccc(S(=O)(=O)N2CCCC2)c1 | nt | -14% | 10µM* | nt | -23% | -2%

Screens from PubChem BioAssay.
